Laboratory results as given in PubChem BioAssay (NCI).
The panel holds about 79,000 compounds, 15% with a hit somewhere; the sample as a whole holds those more often. No stated cut-off is given here; in the data, active means growth inhibition above about 70%; inactive means the rest.

Tests used:
[1] = NCI Yeast Anticancer Drug Screen. Data for the rad50 strain (AID 155);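 further: 0% = growth of vehicle-only cultures of the same strain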; details: S. cerevisiae rad50 strain growth inhibition; at 50.0 µM; hits give high values
Method in brief: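 Genetically altered yeast (DNA repair pathway); compound treatment; growth inhibition vs vehicle ctrl.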

[2] = NCI Yeast Anticancer Drug Screen. Data for the mec2-1 strain (AID 157); details: S. cerevisiae mec2-1 strain, at 50.0 µM, hits give high values
Method in brief: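 Test agents were screened against the mec2-1 yeast strain, with defined DNA repair or cell cycle alteration. Growth was scored as inhibition against vehicle-only controls.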

[3] = NCI Yeast Anticancer Drug Screen. Data for the sgs1 mgt1 strain (AID 161);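 further: 0% = growth of cultures given vehicle only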; details: S. cerevisiae sgs1 mgt1 strain, at 50.0 µM, hits give high values
Method in brief: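 Genetically altered yeast, compound exposure, growth inhibition relative to vehicle.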

[4] = NCI Yeast Anticancer Drug Screen. Data for the cln2 rad14 strain (AID 165);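 further: 0% = growth equal to vehicle treated cultures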; details: S. cerevisiae cln2 rad14 strain, at 50.0 µM, hits give high values
Method in brief: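 Growth of compound-exposed yeast (cln2 rad14 genotype) measured and expressed as inhibition relative to vehicle.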

[5] = NCI Yeast Anticancer Drug Screen. Data for the bub3 strain (AID 167); details: S. cerevisiae bub3 mutant strain, at 50.0 µM, hits give high values
Method in brief: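 Yeast carrying a defined mutation is treated with each compound, and growth is compared with that of vehicle-exposed cells to give inhibition.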

[6] = NCI Yeast Anticancer Drug Screen. Data for the mlh1 rad18 strain (AID 175); details: S. cerevisiae mlh1 rad18 strain growth inhibition; at 50.0 µM; hits give high values
Method in brief: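 In this whole-cell yeast screen, a strain with altered DNA damage repair is challenged with compound, and its growth is measured against matched vehicle-treated controls.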

Measured: growth inhibition

CCCCCCCCCCCCCCCCCC(=O)CC(=O)OCC
inactive: [1] -1.25% | [2] 1.15% | [3] 3.5% | [4] 17.9% | [5] -10% | [6] 4.25%

C/C=C/COc1cc2c(cc1C(C)c1ccc(OC)cc1)OCO2 (configuration not stated)
inactive: [1] -9.3% | [2] -0.95% | [3] -6.15% | [4] 24.4% | [5] -3.85% | [6] -1.2%

O=C(O)c1c(F)c(F)c(C(=O)O)c(F)c1F
inactive: [1] 6.25% | [2] -15.8% | [3] 16.3% | [4] 15.1% | [5] 14.9% | [6] 11.5%

O=C1c2ccccc2C(=O)c2c1ccc1c2N=C(c2ccc(Br)cc2)CC(c2cccc3ccccc23)N1 (configuration not stated)
inactive: [1] -22.1% | [2] 11.6% | [3] 17.9% | [4] 10.2% | [5] 9.95% | [6] -11.6%

COc1cc(=O)n(-c2ccccc2)nc1C#N
inactive: [1] 2.25% | [2] -0.7% | [3] 1.35% | [4] -46.1% | [5] 8.85% | [6] -1.2%

CN(C)/C=C/c1nnnn1-c1ccc(I)cc1
inactive: [1] 4.5% | [2] 12.9% | [3] 24.8% | [4] 7.45% | [5] 28.8% | [6] 34.6%

CC1OC1P(=O)(O)O (configuration not stated)
inactive: [1] 16.6% | [2] -5.9% | [3] -4.55% | [4] 1.7% | [5] -3.3% | [6] -6.55%

Cc1ccc(C(C)C)c(OC2OC(C(=O)O)C(O)C(O)C2O)c1 (configuration not stated)
inactive: [1] 5.95% | [2] 13.9% | [3] -9% | [4] -33.7% | [5] 10.9% | [6] -10.4%

COc1cc(C(=O)Nc2ccc(S(=O)(=O)Nc3nc(C)cc(C)n3)cc2)cc(OC)c1OC
inactive: [1] -10.7% | [2] -21.9% | [3] -6.65% | [4] 10.7% | [5] -4.9% | [6] -10.4%

CC(=O)N(C(C)=O)c1cc2c3c(c1)CCCN3CCC2
inactive: [1] 2.2% | [2] -40.8% | [3] -22.1% | [4] -36.8% | [5] -16.1% | [6] -1.6%

Cc1ccc(C2CCC(C#N)=CN2C)cc1 (configuration not stated)
inactive: [1] 11.5% | [2] -0.25% | [3] 1.5% | [4] -39.4% | [5] -13% | [6] 3.6%

NS(=O)(=O)c1ccc(N=Cc2ccccc2)cc1
inactive: [1] 0.4% | [2] -1.35% | [3] 12.6% | [4] 5.45% | [5] 15.2% | [6] 10.1%

NS(=O)(=O)c1ccc2cc(S(N)(=O)=O)ccc2c1
inactive: [1] 19.1% | [2] 13.5% | [3] 22.4% | [4] 15.5% | [5] 23.1% | [6] 25.8%

O=Nc1ccc(O)c2ncccc12
inactive: [1] 7.15% | [2] -9.45% | [3] 15.7% | [4] -26.6% | [5] 1.5% | [6] 31%

COC(=O)c1nc(SC)[nH]c1CC(N)=O
inactive: [1] 43.5% | [2] 22.4% | [3] 20.5% | [4] -22.8% | [5] 32.7% | [6] -15.2%

COc1ccc(Cc2c3cc(OC)c(OC)cc3cc[n+]2C)cc1
inactive: [1] -0.05% | [2] -28.4% | [3] -17.9% | [4] -2.45% | [5] -10.8% | [6] -6.15%

NC(=S)n1nc(-c2ccccc2)c(N=Nc2ccc(Br)cc2)c1-c1ccccc1
inactive: [1] 38.6% | [2] 3.8% | [3] 21.7% | [4] 15.4% | [5] 14.2% | [6] 12.4%

COc1ccc(/C=C(\CC(=O)c2ccc(Cl)cc2)C(=O)O)cc1
inactive: [1] -21.5% | [2] -8.85% | [3] 6.6% | [4] -30.6% | [5] 1% | [6] -5.8%

COC(=O)CC(c1ccc(OC)cc1)C(CC(=O)OC)c1ccc(OC)cc1 (configuration not stated)
inactive: [1] -19.2% | [2] -29.8% | [3] 13.9% | [4] 15.8% | [5] 25.9% | [6] -20.1%

Cc1cccc(C)c1NC(=O)C1=NC(=S)NC(c2ccccc2)C1c1nc2ccccc2s1 (configuration not stated)
inactive: [1] -5.7% | [2] -19% | [3] -15.4% | [4] 10.2% | [5] -0.85% | [6] -1.1%

CCOC(=O)C1=CN(C)C=C(Br)C1C#N (configuration not stated)
inactive: [1] -2.2% | [2] 10.1% | [3] 4.55% | [4] 6.45% | [5] 8.1% | [6] -4.75%

CCN(CC)CCC(=O)c1ccc(C)cc1
inactive: [1] -37.4% | [2] -46.8% | [3] -26.1% | [4] 11.2% | [5] 0.5% | [6] -23.1%
